High-throughput results: PubChem, National Center for Advancing Translational Sciences (NCATS)
Hits are enriched below; roughly 21% of the tested compounds scored in any of these assays.
IL-1B inflam inh – blocks inflammasome-driven IL-1 beta release; THP-1 LPS/ATP IL-1B secretion, AlphaLISA, 16 h; hits give low values; activity change, % at 57.5 µM; actives 4.7% (n = 360,000); in the data active = activity change below about -50%; inconclusive = mostly about -30% to -49%
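THP-1 cells pretreated 1 hr with compounds (up to 57.5 uM final), then stimulated with LPS (250 ng/mL final) plus ATP (1.25 mM final); secreted IL-1B measured by AlphaLISA after 16 hr, decreased signal indicating inhibition.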
ClpP mod – qHTS Assay for Activators of ClpP; purified B. subtilis ClpP, FRET peptide cleavage, 20 min; Potency, µM (doses to about 57.5 µM); actives 1.9% (n = 340,000); AID 651965, 2013; ATP-dependent Clp protease proteolytic subunit (Bacillus subtilis (strain 168)), P80244; active = well fitted falling curve with a large enough effect; inconclusive = small, poorly fitted or top-dose-only effect; inactive = no such curve, though single readings can be large or run the other way; note: the source files actives as falling curves though it sought activators and does not explain the sign; nearly all actives have a fitted effect of over 65% in size
Target sequence (P80244 whole entry, looked up): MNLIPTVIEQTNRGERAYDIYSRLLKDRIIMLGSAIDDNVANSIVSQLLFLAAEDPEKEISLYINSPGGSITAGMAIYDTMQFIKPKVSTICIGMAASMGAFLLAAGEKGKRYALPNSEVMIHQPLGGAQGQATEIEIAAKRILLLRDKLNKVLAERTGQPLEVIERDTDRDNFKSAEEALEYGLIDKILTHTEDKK
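FRET quenching reversal measured ClpP activation: 10 microg/mL B. subtilis ClpP at pH 8 with the FRET-FV decapeptide, read at 430 nm after 320 nm excitation. The 20-min minus 0-min signal was scaled between DMSO/no-enzyme wells and ADEP (5.8 microM final).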
DT40 TDP1 CPT – growth inhibition of DT40 Tdp1-/-;hTDP1 cells with camptothecin (screen for TDP1 inhibitors). chicken DT40 Tdp1-/-;hTDP1 cells + 20 nM CPT, ATP luminescence, 48 h. Potency, µM (highest dose often 46.2 µM), usual class: inhibitors. actives 12% (n = 420,000). AID 686979; note: nearly all actives have a fitted effect of over 55% in size
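Chicken DT40 Tdp1-/- cells stably complemented with human TDP1 were seeded at 400 cells/well in medium containing 20 nM camptothecin, exposed to pin-transferred compounds, and grown at 37 °C for at least 48 hr. Viability was read as ATP luminescence.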
D3 ag – D3 dopamine receptor (human) agonism; P35462; D3R DiscoveRx beta-arrestin cells, luminescence, 90 min; max activation, %; actives 0.58% (n = 410,000); in the data active = max activation above about 30%
Target sequence (P35462 whole entry, looked up): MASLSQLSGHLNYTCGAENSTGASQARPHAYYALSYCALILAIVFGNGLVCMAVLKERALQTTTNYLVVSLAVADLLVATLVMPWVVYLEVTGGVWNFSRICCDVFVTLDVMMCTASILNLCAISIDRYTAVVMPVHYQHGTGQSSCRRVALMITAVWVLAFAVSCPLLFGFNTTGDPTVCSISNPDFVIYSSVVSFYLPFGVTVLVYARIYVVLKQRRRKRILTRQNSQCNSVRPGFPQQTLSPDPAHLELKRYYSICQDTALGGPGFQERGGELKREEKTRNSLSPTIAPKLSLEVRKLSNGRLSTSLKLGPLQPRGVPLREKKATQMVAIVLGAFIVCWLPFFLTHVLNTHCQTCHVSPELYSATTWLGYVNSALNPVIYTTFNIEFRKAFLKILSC
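Agonist-mode cell screen: cells plated at 1500/well and incubated overnight at 37 °C, then exposed to library compounds for 90 min at 37 °C. Detection reagent was added for 30–60 min at room temperature, and luminescence was read.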
DT40 TDP1 no CPT – qHTS for Inhibitors of human tyrosyl-DNA phosphodiesterase 1 (TDP1): qHTS in cells in absence of CPT; DT40 Tdp1-/- hTDP1 cells, no CPT, ATP luminescence, 48 h; Potency, µM (doses to about 46.2 µM), actives largely listed as inhibitors; actives 15% (n = 420,000); AID 686978, 2013; note: nearly all actives have a fitted effect of over 55% in size
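Luminescent ATP content (CellTiter-Glo) served as the growth readout. Knockout chicken DT40 cells expressing human TDP1 were exposed to compounds without camptothecin for a minimum 48 hr at 37 °C.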
D3 antag – antagonists of human D3 dopamine receptor; P35462; D3R cells, DiscoveRx beta-arrestin luminescence, antagonist mode; hits give low values; max response, negative = inhibition, %; actives 2.5% (n = 360,000); AID 652054; in the data active = max response below about -50%; inconclusive = no clear call, values can overlap the other calls
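Cells expressing the human receptor were seeded at 1500 cells/well, incubated overnight at 37 degrees C in 5% CO2, then exposed to library compounds with dopamine controls for 90 minutes at 37 degrees C before luminescent detection.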
Large screens that a line does not name were inactive; ! = a repeat was not active. Unless noted, calls come from the whole dose curve; as a rule, active = well fitted inhibition curve with a large enough effect; inconclusive = small, poorly fitted or top-dose-only effect; inactive = flat fitted curve, though single readings scatter.

CCCCCOC(=O)c1ccc(OC(=O)c2cncc(Br)c2)cc1	D3 antag -74
Cc1ccc2nc3c(cc(C(=O)NCc4ccco4)c(=N)n3Cc3ccco3)c(=O)n2c1	DT40 TDP1 CPT inconclusive, DT40 TDP1 no CPT 21µM (no result: ClpP mod)
Cc1ccc(C(=O)NN2C(=O)c3ccc(S(=O)(=O)c4ccc(C(=O)O)cc4)cc3C2=O)cc1	DT40 TDP1 CPT 18µM, DT40 TDP1 no CPT inconclusive (no result: ClpP mod)
CCOC(=O)CC1CCCCN1C(=O)c1cc(COc2cccc3cnccc23)on1 (centres undefined)	DT40 TDP1 CPT 1.6µM, DT40 TDP1 no CPT 3.7µM
CCOC(=O)C(=N/O)/C(C)=N/NC(=O)C(=O)Nc1ccc(Cl)cc1	DT40 TDP1 CPT 4.11µM, DT40 TDP1 no CPT 2.06µM
O=C1c2ccccc2C(=O)N1C1C=CC=CC=C1	none
COc1cccc(-c2cc(=O)c3cc(NC(=O)c4ccc(N(C)C)cc4)ccc3[nH]2)c1	DT40 TDP1 CPT 0.92µM, DT40 TDP1 no CPT 1.03µM
COc1ccc(CCn2c(=O)c3cccnc3n(CC(=O)Nc3c(C)cc(C)cc3C)c2=O)cc1OC	ClpP mod inconclusive, DT40 TDP1 no CPT inconclusive (no result: IL-1B inflam inh, D3 antag)
O=C(O)C(CC1CCCCC1)N1CCS(=O)(=O)CC1 (centres undefined)	none (no result: ClpP mod)
COCCN1CSC(=S)N(Cc2ccco2)C1	DT40 TDP1 CPT 21µM, DT40 TDP1 no CPT 4.6µM
O=C(O)c1cc(S(=O)(=O)N2CCCCC2)ccc1N1CCOCC1	D3 antag inconclusive
CCN(CC)c1ccc(/C=N/NC(=O)c2ccco2)c(O)c1	DT40 TDP1 CPT 5.2µM, DT40 TDP1 no CPT 2.6µM
Cc1ccc(S(=O)(=O)N2CCN(c3nc(-c4ncco4)nc4ccccc34)CC2)cc1	DT40 TDP1 CPT 11µM, DT40 TDP1 no CPT 11µM (no result: IL-1B inflam inh, D3 ag, D3 antag)
CCCCn1c(N)c(N(C)C(=O)c2cn(-c3ccccc3)nc2-c2ccccc2)c(=O)[nH]c1=O	none
CCc1ccc(C2CC(=O)c3c([nH]c(C(=O)OC4CCCCCC4)c3C)C2)cc1 (centres undefined)	none (no result: IL-1B inflam inh, D3 antag)
CN(Cc1ccco1)C(=O)c1cc(NC(=O)C2CCC2)c2c(c1)nc(-c1ccncc1)n2C	DT40 TDP1 CPT inconclusive (no result: IL-1B inflam inh, ClpP mod, D3 ag, D3 antag)
O=C(Cn1c(O)c(/C=C2\C=Nc3ccc(Br)cc32)sc1=O)N1CCCC1	IL-1B inflam inh inconclusive, DT40 TDP1 CPT 20.6µM, DT40 TDP1 no CPT inconclusive, D3 antag inconclusive
Cc1ccc([N+](=O)[O-])cc1NC(=O)c1cccnc1	none
COc1ccc(CN(CC2CCC(C(=O)O)CC2)C(=S)Nc2cc(Cl)ccc2OC)cc1 (centres undefined)	none
CC(=O)NC1CCCc2c1cnn2-c1ccc(C(C)(C)C)cc1 (centres undefined)	DT40 TDP1 CPT inconclusive, DT40 TDP1 no CPT inconclusive
CCC(CC)NC(=O)CN1CCN(S(=O)(=O)c2cccs2)CC1	none
C[C@](N)(COP(=O)(O)O)C(=O)O	none (no result: IL-1B inflam inh, ClpP mod, D3 ag, D3 antag)
Cc1cc(Nc2ccccc2)c2c([N+](=O)[O-])cc(C)c(C)c2n1	DT40 TDP1 CPT 9.2µM, DT40 TDP1 no CPT 23µM
c1cc(-c2cc3nc(NC4CCCCC4)ccn3n2)ccc1OCCN1CCOCC1	IL-1B inflam inh -76.4, DT40 TDP1 CPT 3.26µM, DT40 TDP1 no CPT 3.26µM
Cc1cnc(C=O)c2cccc([N+](=O)[O-])c12	IL-1B inflam inh inconclusive, DT40 TDP1 CPT 5.8µM, DT40 TDP1 no CPT 3.7µM, D3 antag -77
COc1ccc(CCN=C(C)c2cc(C)c(C)cc2O)cc1OC	none (no result: ClpP mod)
O=C(NCCN1CCN(c2ccccc2)CC1)C1CCCN(S(=O)(=O)c2cnc[nH]2)C1 (centres undefined)	D3 antag -63
Nc1nc2c(ncn2C2OC(CO)CC2O)c(=O)[nH]1 (centres undefined)	DT40 TDP1 CPT 0.92µM, DT40 TDP1 no CPT 1.46µM (no result: IL-1B inflam inh, ClpP mod, D3 ag, D3 antag)
CCCCC1C2=C(CC(C)(C)CC2=O)OC2=C1C(=O)CC(C)(C)C2	DT40 TDP1 CPT inconclusive, DT40 TDP1 no CPT inconclusive
Cc1cccc(CS(=O)(=O)Cc2ccc(C(=O)NCCN3CCCCC3C)o2)c1 (centres undefined)	none
CCCCN(CC)CCNC(=O)c1cc2cc3ccc(Cl)cc3nc2o1	DT40 TDP1 CPT 16µM, DT40 TDP1 no CPT inconclusive (no result: IL-1B inflam inh, ClpP mod)
CC1CN(C(=O)c2ccc(OC3CCN(Cc4ccccn4)CC3)cc2)CCN1C (centres undefined)	none
CCc1ccccc1S(=O)(=O)Cc1ccc(C(=O)NCc2cccs2)o1	DT40 TDP1 CPT 18.4µM, DT40 TDP1 no CPT inconclusive
CCOC(=O)C1=CC[C@H]2c3c(c4ccccc4n3C)C[C@H]1N2C	DT40 TDP1 CPT 29µM, DT40 TDP1 no CPT inconclusive
COc1ccc(C(N)c2csc(Nc3ccc(C(F)(F)F)cn3)n2)cc1 (centres undefined)	DT40 TDP1 CPT inconclusive, DT40 TDP1 no CPT 18µM
CCCCCCCn1c(=N)n(CC(O)c2ccco2)c2ccccc21 (centres undefined)	DT40 TDP1 CPT 3.7µM, DT40 TDP1 no CPT 4.6µM (no result: ClpP mod)
CCC(=O)O[C@H](CC(=O)O)C[N+](C)(C)C	none (no result: IL-1B inflam inh, ClpP mod, D3 ag, D3 antag)
Cc1ccc(C(=O)NCCNc2nc3cc(C)c(C)cc3cc2C)cc1	none (no result: ClpP mod)
Cc1ccc(-c2cc(C(=O)N3CCCCC3)c3ccccc3n2)cc1C	DT40 TDP1 CPT 16.4µM, DT40 TDP1 no CPT 23.1µM
S=c1[nH]nc(-c2ccco2)n1-c1cccc2ccccc12	D3 antag -74
O=C(Cc1ccccc1)Nc1ccccc1N1CCOCC1	D3 antag -52
O=S(=O)(c1ccc(Cl)cc1)N1CCN(c2nc(-c3ccccc3)nc3ccccc23)CC1	DT40 TDP1 CPT inconclusive, DT40 TDP1 no CPT 10µM (no result: IL-1B inflam inh, D3 ag, D3 antag)
CC1CCCN(C(=O)C(Cc2ccccc2)n2cccc2)C1 (centres undefined)	DT40 TDP1 CPT 15µM, D3 antag inconclusive
